# From PubChem BioAssay
# Calls of active or inactive are those of the source.
# Tests used:
# [1] = binders of probe aFSTL3 on microarray, primary screen, stem cell growth factor project, biochemical, small-molecule microarray, fluorescence 635/667 (AID 1064); conditions: higher = more signal;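 also: measures binding of the biotinylated anti-FSTL3 antibody to printed compounds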
# [2] = binders from COS7 lysate, DM2A8 probe, primary screen, torsin A project, cell lysate, small-molecule microarray, fluorescence 635/667 (AID 1065); conditions: higher = more signal, COS7 lysate expressing mutant human TOR1A
# [3] = binders of probe aFGF2 on microarray, primary screen, stem cell growth factor project, biochemical, small-molecule microarray, fluorescence 635/667 (AID 1067); conditions: higher = more signal;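 also: measures binding of biotinylated aFGF2 protein to printed compounds on slides; z-score merges feature fluorescence and signal-to-noise across triplicate slides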
# [4] = binders of probe aFGF10 on microarray, primary screen, stem cell growth factor project, biochemical, small-molecule microarray, fluorescence 635/667 (AID 1071); conditions: higher = more signal;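 also: score merges 667 nm spot intensity and signal to noise from triplicate slides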
# [5] = target: Neurogenic locus notch homolog protein 2 (Homo sapiens) (UniProt Q04721); experiment: Notch2 binders on small-molecule microarrays, primary screen, biochemical, small-molecule microarray, 635 nm fluorescence, stem cell growth factors (AID 1073); conditions: Notch2 binding, higher = more signal
# [6] = target: Pro-neuregulin-1, membrane-bound isoform (Homo sapiens) (UniProt Q02297); experiment: NRG1 binders on small-molecule microarrays, primary screen, psychiatric disease protein project, biochemical, small-molecule microarray, fluorescence 635/667 (AID 1075); conditions: NRG1 binding, 635 nm fluorescence, higher = more signal;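 also: score combines 667 nm spot fluorescence with signal to noise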
# Pro-neuregulin-1, membrane-bound isoform (Homo sapiens), sequence (Q02297 whole entry, looked up, the tested form may be a part, canonical isoform): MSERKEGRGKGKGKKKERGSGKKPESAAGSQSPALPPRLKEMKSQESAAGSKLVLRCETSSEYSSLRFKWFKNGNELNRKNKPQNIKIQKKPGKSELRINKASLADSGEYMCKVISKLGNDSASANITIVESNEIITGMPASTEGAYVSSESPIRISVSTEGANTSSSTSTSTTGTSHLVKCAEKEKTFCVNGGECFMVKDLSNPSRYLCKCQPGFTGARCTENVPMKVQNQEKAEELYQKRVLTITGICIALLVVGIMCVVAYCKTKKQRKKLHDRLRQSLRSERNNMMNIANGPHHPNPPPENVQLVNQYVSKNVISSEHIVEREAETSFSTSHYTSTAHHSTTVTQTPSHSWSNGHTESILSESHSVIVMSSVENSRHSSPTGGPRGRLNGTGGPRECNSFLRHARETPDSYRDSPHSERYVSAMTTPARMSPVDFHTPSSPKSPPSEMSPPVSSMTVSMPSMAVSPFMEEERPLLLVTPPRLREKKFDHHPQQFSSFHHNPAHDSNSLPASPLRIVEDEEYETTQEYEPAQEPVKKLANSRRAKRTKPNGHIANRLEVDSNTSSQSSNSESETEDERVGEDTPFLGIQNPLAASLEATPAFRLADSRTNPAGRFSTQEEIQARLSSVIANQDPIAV
# [7] = test system: Neuregulin-1 EGF-like domain; experiment: binders of neuregulin-1 EGF-like domain, primary screen, biochemical, small-molecule microarray, 635 nm fluorescence (AID 1081); conditions: small-molecule microarray binding, higher = more signal;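 also: binding of the protein to compounds printed on small-molecule microarray slides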
# [8] = FRG1 promoter luciferase signal modulators, primary screen, FRG1 inhibition for FSHD, cell-based, C2C12 myotubes, firefly/Renilla luciferase, luminescence (AID 1084); conditions: higher = more signal, called active from +8 up or from −8 down
# [9] = binders of probe aFST on microarray, primary screen, stem cell growth factor project, biochemical, small-molecule microarray, fluorescence 635/667 (AID 1086); conditions: higher = more signal;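 also: score merges 667 nm fluorescence with signal-to-noise of each printed compound spot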
# [10] = binders of probe aHhip on microarray, primary screen, stem cell growth factor project, biochemical, small-molecule microarray, fluorescence 635/667 (AID 1087); conditions: higher = more signal;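 also: score merges spot fluorescence at 667nm with spot signal to noise ratio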
# [11] = test system: PRMT1 (protein arginine N-methyltransferase 1); experiment: PRMT1 binders on small-molecule microarrays, primary screen, biochemical, small-molecule microarray, 635 nm fluorescence (AID 1088); conditions: small-molecule microarray binding, higher = more signal;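 also: binding of Prmt1 protein to compounds spotted on small-molecule microarray slides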
# [12] = yeast growth modulation, basal conditions, primary screen, YJM789 clinical isolate, OD600, 24 h (AID 1089);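 also: growth of clinical yeast isolate S. cerevisiae YJM 789 seeded 1000 cells per well; test concentration not given here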; conditions: S. cerevisiae YJM789 growth, higher = more signal, called active from +8 up or from −8 down
# [13] = fission yeast growth modulation, primary screen, strain 972, OD600, 24 h, no modulator (AID 1090);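 also: basal condition with compound alone and no growth modifier present; test concentration not given here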; conditions: S. pombe 972 growth, higher = more signal, called active from +8 up or from −8 down
# [14] = S. cerevisiae growth modulation with rapamycin, primary screen, strain BY4716, OD600, 96 h (AID 1091); conditions: higher = more signal, called active from +8 up or from −8 down; also: test concentration not given here
# [15] = target: Torsin-1A-interacting protein 2 (Homo sapiens) (UniProt Q8NFQ8); experiment: LULL1 binders on small-molecule microarray, primary screen, cell lysate, human LULL1 lysate, 635/667 nm fluorescence (AID 1092); conditions: hLULL1 lysate binding, 635 nm fluorescence, higher = more signal;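 also: probe is lysate of COS7 cells overexpressing human LULL1; score merges per-feature 667 nm fluorescence with signal-to-noise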
# Torsin-1A-interacting protein 2 (Homo sapiens), sequence (Q8NFQ8 whole entry, looked up): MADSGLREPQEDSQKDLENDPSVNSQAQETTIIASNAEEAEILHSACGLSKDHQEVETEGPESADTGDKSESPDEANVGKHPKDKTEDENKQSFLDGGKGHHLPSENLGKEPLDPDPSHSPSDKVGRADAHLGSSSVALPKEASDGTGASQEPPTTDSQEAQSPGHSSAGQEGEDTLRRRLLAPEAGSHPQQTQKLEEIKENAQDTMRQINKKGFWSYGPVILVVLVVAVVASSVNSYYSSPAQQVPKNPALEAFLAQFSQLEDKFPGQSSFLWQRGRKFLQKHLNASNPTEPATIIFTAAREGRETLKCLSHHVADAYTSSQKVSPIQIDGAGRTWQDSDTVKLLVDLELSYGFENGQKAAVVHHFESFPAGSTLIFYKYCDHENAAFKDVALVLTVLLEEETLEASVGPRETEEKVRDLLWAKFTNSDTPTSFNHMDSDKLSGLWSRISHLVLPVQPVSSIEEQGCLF
# [16] = E. coli growth modulation, two-sided OD650, primary screen, E. coli filamentation project, strain DRC41, 24 h (AID 1093); conditions: OD650, 24 h, higher = more signal, called active from +8 up or from −8 down;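 also: MC1000 strain lacking acrAB efflux and sulA so SOS filamentation is blocked; test concentration not given here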
# [17] = small-molecule microarray binders of probe aLefty2, primary screen, biochemical, biotinylated probe, 635/667 nm fluorescence (AID 1094); conditions: higher = more signal;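 also: score merges spot fluorescence near 667 nm with spot signal-to-noise ratio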
# [18] = test system: Noggin (protein binding on small-molecule microarray); experiment: Noggin binders on small-molecule microarray, primary screen, biochemical, 635/667 nm fluorescence (AID 1095); conditions: 635 nm fluorescence, higher = more signal;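 also: score merges 667 nm feature fluorescence with signal to noise over triplicate slides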
# [19] = target: Neurogenic locus notch homolog protein 3 (Homo sapiens) (UniProt Q9UM47); experiment: NOTCH3 binders on small-molecule microarray, primary screen, biochemical, 635/667 nm fluorescence (AID 1096); conditions: NOTCH3 binding, 635 nm fluorescence, higher = more signal
# Neurogenic locus notch homolog protein 3 (Homo sapiens), sequence (Q9UM47 whole entry, looked up): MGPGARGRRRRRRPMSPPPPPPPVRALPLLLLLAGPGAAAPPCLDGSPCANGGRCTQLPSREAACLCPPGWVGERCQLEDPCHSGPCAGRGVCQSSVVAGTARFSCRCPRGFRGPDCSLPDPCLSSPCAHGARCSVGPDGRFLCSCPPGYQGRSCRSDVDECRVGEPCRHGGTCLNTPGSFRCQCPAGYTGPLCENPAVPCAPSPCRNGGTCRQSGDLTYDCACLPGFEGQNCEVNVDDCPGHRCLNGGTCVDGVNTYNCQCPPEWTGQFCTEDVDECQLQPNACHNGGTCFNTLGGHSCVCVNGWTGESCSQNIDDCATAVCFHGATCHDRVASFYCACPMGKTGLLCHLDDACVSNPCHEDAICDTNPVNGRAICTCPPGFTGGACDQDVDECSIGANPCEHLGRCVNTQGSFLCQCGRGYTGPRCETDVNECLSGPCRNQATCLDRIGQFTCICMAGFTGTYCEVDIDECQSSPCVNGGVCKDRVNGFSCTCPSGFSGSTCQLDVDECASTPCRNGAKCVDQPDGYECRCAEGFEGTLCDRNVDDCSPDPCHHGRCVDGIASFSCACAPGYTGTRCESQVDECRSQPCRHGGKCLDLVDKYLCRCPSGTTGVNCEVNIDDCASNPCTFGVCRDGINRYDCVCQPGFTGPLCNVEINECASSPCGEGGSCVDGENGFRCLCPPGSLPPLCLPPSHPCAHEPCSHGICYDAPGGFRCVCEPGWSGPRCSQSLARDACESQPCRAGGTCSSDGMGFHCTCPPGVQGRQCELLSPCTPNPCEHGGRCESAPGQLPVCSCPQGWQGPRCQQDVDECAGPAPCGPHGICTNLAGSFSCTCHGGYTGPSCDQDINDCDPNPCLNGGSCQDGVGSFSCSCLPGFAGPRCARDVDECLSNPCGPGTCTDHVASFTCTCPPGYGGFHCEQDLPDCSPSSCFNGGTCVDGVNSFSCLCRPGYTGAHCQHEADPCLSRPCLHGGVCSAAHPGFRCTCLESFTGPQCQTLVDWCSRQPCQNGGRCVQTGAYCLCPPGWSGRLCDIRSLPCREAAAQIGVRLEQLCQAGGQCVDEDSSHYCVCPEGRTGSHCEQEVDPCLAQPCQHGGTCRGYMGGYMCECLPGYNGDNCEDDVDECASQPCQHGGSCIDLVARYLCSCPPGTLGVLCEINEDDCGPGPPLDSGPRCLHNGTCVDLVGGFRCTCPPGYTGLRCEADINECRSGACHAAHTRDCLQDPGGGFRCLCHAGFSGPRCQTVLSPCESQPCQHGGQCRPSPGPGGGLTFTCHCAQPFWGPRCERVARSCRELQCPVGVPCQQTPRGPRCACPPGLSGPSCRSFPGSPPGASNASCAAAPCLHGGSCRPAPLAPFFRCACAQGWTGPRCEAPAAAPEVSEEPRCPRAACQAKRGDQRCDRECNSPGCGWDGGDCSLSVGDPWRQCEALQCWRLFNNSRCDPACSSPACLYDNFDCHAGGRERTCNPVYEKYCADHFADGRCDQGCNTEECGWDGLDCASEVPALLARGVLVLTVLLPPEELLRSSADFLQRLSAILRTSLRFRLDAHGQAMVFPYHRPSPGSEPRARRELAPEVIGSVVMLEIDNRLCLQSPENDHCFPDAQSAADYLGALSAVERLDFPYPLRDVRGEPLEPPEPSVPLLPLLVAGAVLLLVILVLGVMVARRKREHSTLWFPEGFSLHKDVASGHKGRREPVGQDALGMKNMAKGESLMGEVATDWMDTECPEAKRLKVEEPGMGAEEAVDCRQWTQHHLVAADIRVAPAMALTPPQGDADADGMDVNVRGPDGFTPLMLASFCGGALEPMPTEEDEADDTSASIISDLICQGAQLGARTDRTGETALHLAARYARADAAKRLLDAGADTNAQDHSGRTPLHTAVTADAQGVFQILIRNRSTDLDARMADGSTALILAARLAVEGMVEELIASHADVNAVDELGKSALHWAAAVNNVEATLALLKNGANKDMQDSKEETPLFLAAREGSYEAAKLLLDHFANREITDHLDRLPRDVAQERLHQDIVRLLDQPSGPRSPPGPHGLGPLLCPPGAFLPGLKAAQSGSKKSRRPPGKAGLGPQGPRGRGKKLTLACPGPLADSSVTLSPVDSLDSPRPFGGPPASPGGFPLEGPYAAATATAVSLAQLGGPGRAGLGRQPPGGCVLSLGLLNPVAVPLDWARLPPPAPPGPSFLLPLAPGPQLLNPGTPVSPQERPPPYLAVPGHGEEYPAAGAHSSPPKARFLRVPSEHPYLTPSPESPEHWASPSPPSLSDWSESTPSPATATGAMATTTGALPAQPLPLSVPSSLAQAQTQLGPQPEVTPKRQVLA
# [20] = small-molecule microarray binders of probe aEGFR, primary screen, biochemical, biotinylated probe, 635/667 nm fluorescence (AID 1097); conditions: higher = more signal;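 also: probe is a biotinylated anti-EGFR antibody binding compounds printed on slides; score combines fluorescence near 667 nm and signal to noise of each spot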
Compound,composite z-score [1],composite z-score [2],composite z-score [3],composite z-score [4],composite z-score [5],composite z-score [6],composite z-score [7],z-score [8],composite z-score [9],composite z-score [10],composite z-score [11],z-score [12],z-score [13],z-score [14],composite z-score [15],z-score [16],composite z-score [17],composite z-score [18],composite z-score [19],composite z-score [20]
COC(=O)C1(CC(C)C)C=C2C(=C(C(C)C)C(=O)C2C)CN1 (stereo not given),0.901,-0.241,-0.0578,-0.589,-0.507,0.607,0.19,1.65 (inactive),0.315,-0.0603,-0.866,-0.166 (inactive),-0.0608 (inactive),1.08 (inactive),0.412,-0.844 (inactive),-0.0289,-1.29,-0.877,-0.103
COc1ccccc1CN1C(=O)c2ccccc2[C@](Cc2ccccc2I)(C(=O)NCCCN(C)C)[C@@H]1c1ccc(CO)cc1,-0.967,-0.501,-0.116,0.483,0.452,0.683,1.19,-3.16 (inactive),-0.0929,-0.37,1.4,0.404 (inactive),-20.1 (active),-2.96 (inactive),3.04,-5.17 (inactive),-0.305,0.134,0.591,-0.355
N[C@@H](Cc1ccccc1)Cn1cc(C2(O)CCCCC2)nn1,-0.337,0.543,-0.0718,-0.244,-0.232,0.138,-0.204,2.2 (inactive),1.27,0.0722,-0.235,-0.692 (inactive),-0.16 (inactive),-0.522 (inactive),0.205,-1.15 (inactive),-0.128,0.112,0.293,-0.14
O=C1NC(=O)C2C1C=CC(C(O)c1cccc(O)c1)N2Nc1ccc(Cl)cc1Cl (stereo not given),0.312,0.0528,-0.161,0.0569,1.09,1.08,0.275,0.203 (inactive),0.259,-0.272,-1.24,-0.927 (inactive),0.765 (inactive),0.668 (inactive),0.991,-2.08 (inactive),0.0893,0.115,-0.207,0.012
C=CCC(OC(C)=O)[C@@H]1[C@@H](N(Cc2ccc(-c3ccccc3)cc2)C(=O)c2cccc3ccccc23)c2cc(OCCCO)ccc2N1C(=O)c1ccc2ccccc2c1 (stereo not given in full),-0.254,-0.0509,-0.0973,0.246,0.045,-0.179,-0.172,-0.891 (inactive),0.277,-0.0672,0.189,-0.521 (inactive),-0.328 (inactive),-0.569 (inactive),0.813,-0.584 (inactive),0.0802,-0.106,-0.0403,-0.136
COc1ccc(C(O)C2C=CC3C(=O)N(C)C(=O)C3N2Nc2ccc([N+](=O)[O-])cc2[N+](=O)[O-])cc1OCc1ccccc1 (stereo not given),-0.0125,0.216,0.258,0.975,1.6,0.875,1.27,0.37 (inactive),1.04,-0.0296,1.35,0.932 (inactive),1.01 (inactive),0.839 (inactive),2.96,-0.636 (inactive),0.468,0.0404,1.06,0.349
CC(C)c1ccc(NN2C(C(O)C(C)C)C=CC3C(=O)N(c4ccccc4)C(=O)C32)cc1 (stereo not given),0.733,0.237,0.225,0.707,1.55,1.92,1.31,-0.0025 (inactive),1.3,-0.208,1.56,1.39 (inactive),0.313 (inactive),1.39 (inactive),3.53,-0.613 (inactive),0.633,0.284,1.04,0.516
COCCOC(=O)N1C(=O)[C@@]2(c3cc(C#Cc4ccc(OC)cc4)ccc31)[C@H](c1ccc(OCCO)cc1)N1[C@H](c3ccccc3)[C@H](c3ccccc3)OC(=O)[C@H]1[C@@H]2C(=O)N1CCCCCCC1,2.51,0.351,0.684,0.315,0.753,1.52,1.01,-0.531 (inactive),2.75,2.59,1.49,-1.32 (inactive),-0.0066 (inactive),3.2 (inactive),3.3,0.106 (inactive),1.45,2.09,0.955,0.882
COc1cc2c(cc1O)C(C1CC1)N(Cc1ccc([N+](=O)[O-])o1)CC2 (stereo not given),-0.0848,-0.242,-0.0226,0.682,1.52,1.49,1.03,-1.1 (inactive),0.609,-0.0003,0.287,-0.123 (inactive),-3.53 (inactive),-2.16 (inactive),1.85,-1.16 (inactive),-0.0046,-0.2,0.903,-0.0734
